# Measurements: PubChem BioAssay
# Activity calls are given as the source filed them. Unless noted, how the calls were made is not given here.
# What was measured:
# [1] = compound effects on lung adenocarcinoma cell viability – A549, calcein-AM fluorescence, 48 h, basal, profiling panel (AID 1162); conditions: higher = more signal; further: test concentration not given here
# [2] = compound effects on differentiated 3T3-L1 adipocyte viability – cell-based, 3T3-L1 adipocytes, calcein-AM fluorescence, 48 h, basal, profiling panel (AID 1163); conditions: 3T3-L1 adipocytes viability, higher = more signal; further: test concentration not given here
# [3] = compound effects on hepatocellular carcinoma cell viability – HepG2, calcein-AM fluorescence, 48 h, basal, profiling panel (AID 1164); conditions: higher = more signal; further: test concentration not given here
# [4] = compound effects on multiple myeloma cell viability – MM1S, calcein-AM fluorescence, 48 h, basal, profiling panel (AID 1165); conditions: higher = more signal; further: test concentration not given here
# [5] = calcein-AM signal in unstimulated myeloma cells – cell-based, calcein-AM fluorescence, 48 h, PK04 Diversity Set, profiling panel (AID 1166); conditions: RPMI8226 myeloma viability, higher = more signal;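 further: cells grown under basal conditions without added stimulus; test concentration not given here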
# [6] = JC-1 mitochondrial signal, unstimulated HepG2 cells – cell-based, JC-1 fluorescence, 24 h, 100 nL compound, profiling panel (AID 1167); conditions: HepG2 mitochondrial potential, higher = more signal; further: test concentration not given here
# [7] = JC-1 mitochondrial signal, unstimulated adipocytes – cell-based, JC-1 fluorescence, 3T3-L1 adipocytes, 24 h, 100 nL compound, profiling panel (AID 1168); conditions: JC-1 mitochondrial fluorescence, higher = more signal, called active from +8 up or from −8 down; further: test concentration not given here
# [8] = JC-1 mitochondrial signal, unstimulated myeloma cells – cell-based, JC-1 fluorescence, RPMI8226, 24 h, 100 nL compound, profiling panel (AID 1169); conditions: JC-1 mitochondrial potential fluorescence, higher = more signal; further: test concentration not given here
# [9] = JC-1 mitochondrial signal, unstimulated MM1S myeloma – cell-based, JC-1 fluorescence, 24 h, 100 nL compound, profiling panel (AID 1170); conditions: MM1S mitochondrial potential, higher = more signal; further: test concentration not given here
# [10] = resazurin metabolic signal in A549 cells – cell-based, resazurin fluorescence, 24 h, PK04 Diversity Set, profiling panel (AID 1171); conditions: A549 viability, higher = more signal, called active from +8 up or from −8 down; further: test concentration not given here
# [11] = resazurin metabolic signal in HepG2 cells – cell-based, resazurin fluorescence, 24 h, PK04 Diversity Set, profiling panel (AID 1172); conditions: HepG2 viability, higher = more signal; further: test concentration not given here
# [12] = budding yeast growth changes without added modifier – OD600, strain BY4716, 24 h, basal condition, primary screen (AID 1173); conditions: S. cerevisiae BY4716 growth, OD600, 24 h; higher = more signal, called active from +8 up or from −8 down
# [13] = viability profiling in MM1S myeloma cells – cell-based, resazurin fluorescence, basal, 24 h, PK04 Diversity Set, profiling panel (AID 1174); conditions: higher = more signal, called active from +8 up or from −8 down; further: test concentration not given here
# [14] = target: Dihydroorotate dehydrogenase (quinone), mitochondrial (Plasmodium falciparum (isolate 3D7)) (UniProt Q08210); assay: inhibition of P. falciparum DHODH – biochemical, C-terminal His tag, absorbance 600 nm, primary screen (AID 1175); conditions: PfDHODH enzyme, DCIP absorbance 600 nm; higher = more signal, called active from +8 up or from −8 down;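 further: recombinant parasite enzyme with a five histidine tag at its C terminus; test concentration not given here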
# [15] = inhibition of PAO1 biofilm formation – strain PAO1, LB-PBS medium, absorbance 600 nm, primary screen (AID 1176); further: test concentration not given here; conditions: P. aeruginosa PAO1 growth/biofilm, A600, 12 h; higher = more signal
# [16] = growth modulation of vineyard yeast isolate – strain RM11-1a, OD600, basal, 24 h, primary screen (AID 1177);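 further: cultures grown under basal conditions with no added stressor; test concentration not given here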; conditions: S. cerevisiae RM11-1a growth, OD600, 24 h; higher = more signal, called active from +8 up or from −8 down
# [17] = growth of efflux-deficient E. coli DRC39 – strain DRC39, OD650, 24 h, E. coli filamentation inducers, primary screen (AID 1178);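 further: growth measured as culture turbidity by optical density at 650 nm; test concentration not given here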; conditions: E. coli DRC39 acrAB, higher = more signal, called active from +8 up or from −8 down
# [18] = growth of efflux-deficient E. coli DRC39 – strain DRC39, OD650, 48 h, E. coli filamentation inducers, primary screen (AID 1179);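 further: screen aims at cell division blockers that make cells filament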; conditions: E. coli DRC39 delta-acrAB growth, higher = more signal, called active from +8 up or from −8 down
# [19] = viability profiling in RPMI8226 myeloma cells – cell-based, resazurin fluorescence, basal, 24 h, PK04 Diversity Set, profiling panel (AID 1180); conditions: higher = more signal;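 further: RPMI8826 multiple myeloma cell line at 5000 cells per well; test concentration not given here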
# [20] = target: E3 ubiquitin-protein ligase XIAP (Homo sapiens) (UniProt P98170); assay: small molecules binding XIAP protein – biophysical, small-molecule microarray, fluorescence 635 nm, primary screen (AID 1181); conditions: higher = more signal;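 further: score merges 667 nm emission and signal to noise over triplicate slides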
# Chain of E3 ubiquitin-protein ligase XIAP (Homo sapiens) (P98170 whole entry, looked up): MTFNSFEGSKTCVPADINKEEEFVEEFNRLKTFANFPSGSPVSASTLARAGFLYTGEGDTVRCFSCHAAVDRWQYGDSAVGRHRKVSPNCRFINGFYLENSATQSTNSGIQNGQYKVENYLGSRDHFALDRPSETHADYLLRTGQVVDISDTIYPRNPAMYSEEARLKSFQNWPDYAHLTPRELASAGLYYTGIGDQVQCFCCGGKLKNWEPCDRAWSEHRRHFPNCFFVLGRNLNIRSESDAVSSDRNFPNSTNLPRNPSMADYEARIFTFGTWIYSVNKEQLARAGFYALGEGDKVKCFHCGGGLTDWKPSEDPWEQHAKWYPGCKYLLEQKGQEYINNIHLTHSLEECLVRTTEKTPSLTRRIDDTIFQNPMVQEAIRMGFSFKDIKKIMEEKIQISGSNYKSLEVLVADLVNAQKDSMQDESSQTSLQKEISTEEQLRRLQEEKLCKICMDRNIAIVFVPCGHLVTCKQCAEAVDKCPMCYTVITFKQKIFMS
# Chain of Dihydroorotate dehydrogenase (quinone), mitochondrial (Plasmodium falciparum (isolate 3D7)) (Q08210 whole entry, looked up): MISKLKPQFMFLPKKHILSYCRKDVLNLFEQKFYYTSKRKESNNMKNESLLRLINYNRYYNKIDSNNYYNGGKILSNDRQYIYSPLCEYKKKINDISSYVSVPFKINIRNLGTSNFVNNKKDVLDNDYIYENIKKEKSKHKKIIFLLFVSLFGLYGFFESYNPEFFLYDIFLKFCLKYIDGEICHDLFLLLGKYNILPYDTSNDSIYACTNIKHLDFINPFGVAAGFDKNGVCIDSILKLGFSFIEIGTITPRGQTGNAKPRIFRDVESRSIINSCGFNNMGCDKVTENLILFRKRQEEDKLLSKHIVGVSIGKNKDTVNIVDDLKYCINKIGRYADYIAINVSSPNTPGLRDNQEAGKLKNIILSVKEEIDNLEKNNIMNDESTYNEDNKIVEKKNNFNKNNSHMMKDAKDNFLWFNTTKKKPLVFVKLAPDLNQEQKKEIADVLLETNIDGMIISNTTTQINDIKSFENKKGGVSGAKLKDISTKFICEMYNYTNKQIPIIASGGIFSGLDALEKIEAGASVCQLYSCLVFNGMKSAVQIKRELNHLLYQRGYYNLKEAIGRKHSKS
SMILES,z-score [1],z-score [2],z-score [3],z-score [4],z-score [5],z-score [6],z-score [7],z-score [8],z-score [9],z-score [10],z-score [11],z-score [12],z-score [13],composite z-score [14],z-score [15],z-score [16],z-score [17],z-score [18],z-score [19],composite z-score [20]
COc1ccc([Si](C)(C)[C@@H]2[C@@H](CCO)O[C@]3(C(=O)N(Cc4ccccc4)c4ccccc43)[C@H]2C)cc1,-0.617,0.725,-0.495,-1.22,-2.05,2.34,0.358 (inactive),-0.181,0.849,-1.69 (inactive),-1,0.212 (inactive),-0.604 (inactive),0.825 (inactive),0.13 (inactive),0.347 (inactive),0.916 (inactive),-0.326 (inactive),-0.372,-0.232
N#Cc1ccc(NN2C(C(O)c3ccc(I)cc3)C=CC3C(=O)N(c4ccccc4)C(=O)C32)cc1 (stereo not given),-0.668,-0.392,0.0254,-1.03,-0.251,-0.895,0.641 (inactive),-0.586,-0.263,-0.383 (inactive),-1.59,0.179 (inactive),-1.34 (inactive),-0.165 (inactive),0.944 (inactive),0.62 (inactive),-0.904 (inactive),-0.397 (inactive),-0.328,-0.256
CN(C)c1ccc(C(O)C2C=CC3C(=O)NC(=O)C3N2Nc2ccc(Cl)cc2Cl)cc1 (stereo not given),-0.602,0.117,-0.675,0.463,-0.792,-1.26,-1.06 (inactive),-0.752,0.261,-0.555 (inactive),-0.492,0.454 (inactive),-1.44 (inactive),0.438 (inactive),0.683 (inactive),0.839 (inactive),0.221 (inactive),0.0462 (inactive),-1.44,0.0914
CN1C(=O)C2C=CC(C(O)c3ccc(N(C)C)cc3)N(Nc3ccc([N+](=O)[O-])cc3[N+](=O)[O-])C2C1=O (stereo not given),1.09,-0.459,-0.0167,-0.126,-0.4,-0.672,-1.06 (inactive),0.0429,-0.0883,0.0697 (inactive),0.183,0.111 (inactive),-0.355 (inactive),-0.548 (inactive),0.558 (inactive),-0.29 (inactive),-0.243 (inactive),-0.411 (inactive),0.236,-0.0023
Cc1ccc(N2C(=O)c3ccccc3[C@](C)(C(=O)NCC(C)C)[C@@H]2c2ccc(CO)cc2)nc1,-0.535,-0.672,-0.712,-0.359,0.256,-0.481,-0.74 (inactive),-0.0498,-0.634,0.606 (inactive),0.1,0.726 (inactive),-0.558 (inactive),1.08 (inactive),0.14 (inactive),1.42 (inactive),0.401 (inactive),-0.247 (inactive),-0.481,-0.0095
C#CCCCON=C1C[C@@H](O)[C@@H](O)[C@@H]2[C@@H]3C(=O)N(Cc4ccc5c(c4)OCO5)C(=O)[C@@H]3CC[C@H]12,0.391,-0.027,-0.464,0.484,0.0196,-0.537,-0.0334 (inactive),-0.427,-0.778,0.495 (inactive),0.168,0.0943 (inactive),-0.255 (inactive),-0.338 (inactive),-0.708 (inactive),0.162 (inactive),0.483 (inactive),0.961 (inactive),0.126,-0.127
CCC#CCN(Cc1ccccc1Br)[C@H](/C=C/c1ccccc1)[C@@H](O)Cc1ccccc1,0.178,-0.0581,-0.124,-0.227,-2.42,-2.35,-1.44 (inactive),-0.608,-0.32,1.36 (inactive),1.53,0.238 (inactive),0.753 (inactive),0.514 (inactive),-0.553 (inactive),0.846 (inactive),1.19 (inactive),0.994 (inactive),0.0518,0.0101
O=C(NCC(F)(F)F)[C@@H]1c2ccccc2C(=O)N(Cc2ccccc2Cl)[C@H]1c1ccc(CO)cc1,1.25,-0.0448,0.343,0.189,-0.317,1.48,-0.198 (inactive),-0.65,0.499,1.26 (inactive),0.519,-0.331 (inactive),0.403 (inactive),-0.731 (inactive),0.277 (inactive),-0.562 (inactive),0.113 (inactive),0.183 (inactive),0.641,0.282
CO[C@H]1O[C@H](CO)[C@@H](OC(=O)Nc2ccc3c(c2)OCO3)[C@H](OC(=O)Nc2ccccc2)[C@@H]1OC(=O)Nc1ccccc1,-0.279,-0.0955,-1.27,-2,-1.66,-1.17,0.157 (inactive),-0.611,-0.191,-1.57 (inactive),-0.671,-0.328 (inactive),-1.24 (inactive),-0.0612 (inactive),0.345 (inactive),1.13 (inactive),0.399 (inactive),-0.409 (inactive),-0.682,0.319
CCOC(=O)C1=CC[C@@H](c2ccccc2)N(S(=O)(=O)c2ccc(C)cc2)[C@H]1C,-1.54,-0.956,-1.21,-1.6,-1.77,3.96,0.775 (inactive),-0.198,-1.22,0.0723 (inactive),0.302,1.11 (inactive),-0.209 (inactive),-1.18 (inactive),-0.0601 (inactive),1.43 (inactive),-0.472 (inactive),-0.4 (inactive),-0.875,0.0512
[N-]=[N+]=NCc1ccccc1[C@H]1OC(c2ccc(OCCCO)cc2)=N[C@@]1(Cc1ccccc1N=[N+]=[N-])C(=O)NCc1ccccc1,-0.741,0.236,-0.946,-2.4,-3.8,0.37,-0.296 (inactive),-1.02,-1.38,0.0642 (inactive),-0.494,0.745 (inactive),-2.31 (inactive),0.545 (inactive),2.26 (inactive),1.95 (inactive),0.134 (inactive),-0.321 (inactive),-1.52,-0.117
NC(=O)NCC#Cc1ccc2c(c1)[C@]1(C(=O)N2)[C@H](c2ccccc2OCCO)N2[C@H](c3ccccc3)[C@H](c3ccccc3)OC(=O)[C@H]2[C@@H]1C(=O)N1CCN(c2ncccn2)CC1,-0.525,0.932,0.238,0.147,0.598,-1.48,1.08 (inactive),-0.356,-0.293,0.157 (inactive),-0.381,0.887 (inactive),-0.17 (inactive),-0.343 (inactive),2.31 (inactive),2.03 (inactive),1.27 (inactive),0.158 (inactive),1.19,-0.178
O=C1OCC=C[C@H]2OC34C=CCN(Cc5ccccc5)C(=O)[C@H]3N(CCO)C(=O)[C@@H]4[C@@H]12 (stereo not given in full),0.125,0.474,-0.885,1.12,0.44,-0.255,0.367 (inactive),-0.0019,-0.216,0.54 (inactive),1.21,-0.999 (inactive),1.6 (inactive),-0.415 (inactive),0.317 (inactive),-0.77 (inactive),0.508 (inactive),0.186 (inactive),0.894,-0.16
CC(C)=C1C(=O)C(c2ccccc2)=C2CN3C(=O)N(CCc4ccccc4)C(=O)[C@]3(Cc3ccccc3)[C@H]21,-0.778,0.66,0.0577,0.492,-0.895,-0.366,-0.623 (inactive),-0.0727,-0.496,-0.723 (inactive),-1.18,0.66 (inactive),-0.692 (inactive),0.223 (inactive),0.178 (inactive),0.071 (inactive),-0.652 (inactive),-0.295 (inactive),-0.693,-0.122
CCCNC(=O)[C@@H]1c2ccccc2C(=O)N(C2CCCCC2)[C@H]1c1ccc(CO)cc1,0.285,-0.144,0.107,-0.524,0.0117,2.29,0.00608 (inactive),-0.192,-0.401,1.58 (inactive),0.358,1.27 (inactive),-0.206 (inactive),1.05 (inactive),-0.329 (inactive),1.61 (inactive),0.619 (inactive),0.521 (inactive),-0.154,0.304
COCCOC(=O)N1C(=O)[C@@]2(c3cc(C#CC4=CCCCC4)ccc31)[C@H](C(=O)NC[C@H](O)c1ccccc1)[C@H]1C(=O)O[C@H](c3ccccc3)[C@H](c3ccccc3)N1[C@@H]2c1ccccc1OCCO,-1.03,-0.383,-3.29,-3.21,-4.04,-1.46,2.6 (inactive),-0.804,-1.67,-1.43 (inactive),-1.57,1.76 (inactive),-4.83 (inactive),0.271 (inactive),3.52 (inactive),2.69 (inactive),-0.504 (inactive),-0.542 (inactive),-4.64,0.175
